Assay results: PubChem BioAssay AID1814 (Broad Institute, 2009)
Out of some 300,000 compounds screened, about 22,000 (7.3%) were called active. About 2% were inconclusive and are not listed. No stated cut-off is given here; in the data, active means activity score below about -60%; inconclusive means mostly about -28% to -61%; inactive means positive scores. Only a selection was taken, and actives are over-represented in it overall.

Assay: Activators via SNCA 5'UTR binding, MLPCN (AID 1814)
Details: alpha-synuclein 5'UTR reporter, activators screen; hits give low values; tested at 7.5 µM

Activity score, inactive:
CC(C)(C)c1cc(C(=O)N/N=C/c2ccc([N+](=O)[O-])s2)n[nH]1 64%, CCOc1cc(N2CCOCC2)c(OCC)cc1NC(=O)COc1cccc2cccnc12 88.8%, CCn1nc(C)c(NC(=O)/C=C/c2ccc(OC)c(COc3ccc(Br)cc3)c2)c1C 61.8%, COc1ccccc1C1C2=C(COC2=O)Nc2cc3c(cc21)OCO3 (centres undefined) 98.1%

Activity score, active:
CCN(CC)C(=O)CSc1ncnc2c1cnn2-c1ccccc1 -129%, O=C(c1ccc2ccccc2n1)N1CCN(c2ccccc2Cl)CC1 -142%, COc1cc(CN2CCC(C(N)=O)CC2)ccc1OCc1ccccc1 -111%, CCc1ccccc1NC(=O)c1cc(-c2ccc3c(c2)OCO3)on1 -145%, O=C(CSc1nc2ccccc2[nH]1)c1cccs1 -160%, O=C(Nc1ccc2sc3ccccc3c(=O)c2c1)c1ccccc1Cl -135%, N#Cc1c(NC(=O)C2CCCO2)sc2c1CCCCC2 (centres undefined) -161%, CCOc1cc(/C=N/Nc2cc(C)nc3ccc(C)cc23)ccc1O -66.2%, O=C(CN1CCCCCC1)Nc1c(Cl)cc(Cl)cc1Cl -86.3%, Cc1cccn2c(=O)c(C=O)c(Nc3ccc(S(N)(=O)=O)cc3)nc12 -500%, O=C(Nn1c(SCc2ccc([N+](=O)[O-])cc2)nc2ccccc2c1=O)c1ccc(F)cc1 -81.2%, CC(C)COC(=O)c1ccc(NC(=O)C2C3C=CC(C3)C2C(=O)O)cc1 (centres undefined) -101%, CN1CCN(c2ccc(NC(=O)c3ccc4c(c3)OCCO4)cc2Cl)CC1 -66.8%, CCN(CC)S(=O)(=O)c1cc(C(=O)Nc2ccccn2)ccc1C -79.9%, c1csc(-c2nc(-c3ccncc3)no2)c1 -153%, COc1ccc2cc(C(=O)NCC3CCCO3)[nH]c2c1 (centres undefined) -90.6%, CC(C)CNC(=O)c1cc(-c2ccc(Br)cc2)on1 -187%, c1ccc(-c2csc(N3CCc4ccccc4C3)n2)cc1 -117%, O=C(CN1C(=O)COc2ccccc21)Nc1ccc(F)cc1 -126%, O=C(Nc1ccc(Oc2ccccc2)cc1)c1ccco1 -119%, Cc1csc(NC(=S)Nc2cccc(Cl)c2)n1 -193%, Cc1ccc(C(=O)NC(=S)Nc2ccccc2C)cc1 -122%, Cc1cccc(N2Cc3ccccc3C2=NC(=O)c2ccc(Cl)nc2)c1 -115%, COc1ccc(C(=O)Nc2nncs2)c(OC)c1 -106%, O=C(CSC(=S)N1CCCCC1)c1c(F)cccc1F -175%
